Data: PubChem BioAssay AID868 (SRMLSC, 2007)
Among all 190,000 compounds or so, about 3,500 (1.8%) were called active. Many of the other results were omitted from the sample, so actives are more common in it than they were. A number with no mark means an inactive call.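 Rule for the calls: active = inhibition above a set limit, 3 SD over mean compound inhibition (cut at about 8.4% in these data); inactive = the rest.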

Assay: inhibitors of the yeast RAM network, primary screen, dse1pr::URA3 reporter, 5-FOA selection (AID 868);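 note: 0% = DMSO-only wells with no growth and 100% = 10 µM 1-NA-PP1 full growth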
Conditions: S. cerevisiae dse1pr::URA3 reporter, 5-FOA growth OD615, 2 d; at 50 µM; hits give high values; analog-sensitive cbk1-as2 kinase mutant strain
With `COc1ccc(C2CC(=O)n3c(nc4ccccc43)S2)cc1OC` (stereo unspecified) the inhibition was 3.3%. For `COCCN(C(=O)c1ccco1)c1nnc(-c2ccc(OC)cc2)s1`, the inhibition was 4.86%. For `COc1ccc(-c2nnc(SCc3cccnc3)o2)cc1`, the inhibition was 0.36%. Compound `COC(=O)Nc1sc2nc(C)cc(C)c2c1-n1cccc1` has an inhibition of 0.22%. Compound `CC(NC(=S)NC1CCCCC1)C(c1ccccc1)N1CCOCC1` (stereo unspecified) has an inhibition of 0.28%. For `O=C(NCc1ccccc1)C1=C[C@@H](C2CCCCC2)C[C@@H](OCc2ccc(CO)cc2)O1`, the inhibition was 16.7% (active). With `COc1cccc(NC(=S)NCc2ccccn2)c1` the inhibition was 2.63%. Work on `CC(=O)Nc1ccn(Cc2c(F)cccc2Cl)n1` yielded an inhibition of 0.11%. `CSc1ncccc1C(=O)Nc1nc2ccc(F)cc2s1` showed an inhibition of 2.36%. Compound `O=S(=O)(c1ccc2c(c1)OCCO2)N1CCc2ccccc21` has an inhibition of 2.45%. With `Cc1cccc(NC(=S)N2CCCC(c3nc4ccccc4[nH]3)C2)c1` (stereo unspecified) the inhibition was 1.53%. For `COc1ccc2c(c1)CCc1c(C(=O)N3CCc4ccccc4C3)noc1-2`, the inhibition was 12.2% (active). With `Cc1ccc(NC(=S)NC(=O)c2ccc(-c3ccccc3)cc2)c(C)c1` the inhibition was 8.7% (active). In the case of `COc1ccc(/C=C/C(=O)c2ccc(OC)cc2O)cc1`, the inhibition is reported as 8.82% (active). In the case of `CC(/C=N/NC(=O)c1ccncc1)=C\c1ccco1`, the inhibition is reported as 1.91%. `C=CCn1cc(-c2cccc(C(F)(F)F)c2)cc(C#N)c1=O` gave an inhibition of 1.24%. Work on `COc1ccc(-c2nc(-c3ccccc3)no2)c(OC)c1` yielded an inhibition of -0.68%. With `COc1ccc(-c2nnc(SC(C)C#N)o2)cc1` (stereo unspecified) the inhibition was -0.45%. With `N#C/C(=C(/O)COc1cccc2ccccc12)c1nc2ccccc2[nH]1` the inhibition was 2.62%. `COc1ccc(C2CC(c3cccs3)=NN2c2ccc(F)cc2)cc1OC` (stereo unspecified) showed an inhibition of 2.78%. For `Cc1ccc(-c2noc(CSc3nnc(-c4ccccc4)n3C)n2)cc1`, the inhibition was 2.09%. For `CCC1CCCCN1C(=O)CSc1nc(C)cc(C)n1` (stereo unspecified), the inhibition was -1.36%. With `CC(NC(=O)COC(=O)C1CCN(S(=O)(=O)c2ccccc2C(F)(F)F)CC1)c1ccccc1` (stereo unspecified) the inhibition was 8.48% (active). `CS(=O)(=O)N1CCc2cc(C(=O)Nc3ccccc3)ccc21` gave an inhibition of 3.82%. For `C=C(C)C1CC=C(C)/C(=N/NC(=O)CCCNc2cccc(C)c2)C1` (stereo unspecified), the inhibition was 0.96%. In the case of `O=c1cnnc(Nc2ccccc2F)[nH]1`, the inhibition is reported as 0.79%.
